Our source for the INHIBITION values is ChEMBL document CHEMBL4513216, “Probing the Open Global Health Chemical Diversity Library for Multistage-Active Starting Points for Next-Generation Antimalarials” (ACS Infect Dis, 2020).

Screen size: about 69,000 compounds; about 8,600 (12%) showed an effect of 50% or more. Shown is part of a subset that was picked to be rich in strong results.

In this assay the test system is Plasmodium berghei. Description: Screen against P. berghei liver stage (PbLuc), transformed with Luciferase, at 10uM. To be noted: tested at 10 uM. The format is functional, HepG2.
As to `COc1cc(CSc2nnc(C)n2CC(N)=O)ccc1SC`, the INHIBITION amounted to -9.93%.
Regarding `CC(C(=O)O)n1nc(C(F)(F)F)c(Br)c1C1CC1` (centres undefined), the INHIBITION was 38.3%.
`Cc1cnc(CN(C)C(=O)C23CNCC2CNC3)[nH]1` (centres undefined): the INHIBITION is 58.4%.
With `CC1(C(=O)NCc2cccc(C(F)(F)F)c2)CCOCC1`, the INHIBITION is 15.9%.
On to `Cc1cc(-c2nc(-c3c(C)ncc4c3CCNC4)no2)nc(C)n1`, for which the INHIBITION came out at 33.7%.
`O=C(Cc1csc(-c2ccccc2F)n1)NCc1ccc(C(=O)O)cc1`: the INHIBITION is 2.61%.
As to `Cc1ncc2c(n1)CN(CC(=O)Nc1nnc(C)s1)CC2`, the INHIBITION is 34.7%.
Under `O=C(CC1CCN(c2ncnc3ccccc23)CC1)N1CCCC1` stands 53.2%; under `COC1(CNC(=O)c2ccsc2)CCSC1` (centres undefined), 5.91%.
Next, `CCC(CNC(=O)c1ccccn1)N1CCc2ccccc2C1` (centres undefined): 40.5%.
Consider `N#CCCn1cnc2c(Br)cc(Br)cc2c1=O`, for which the INHIBITION is 44.2%.
Consider `O=C1CNc2ncnc(NCc3cccs3)c2N1`, for which the INHIBITION is -25.5%.
Regarding `CC(C)c1nn(C)c(N(C)C)c1CNC1CCCCNC1=O` (centres undefined), the INHIBITION turned out to be -4.13%.
Next, `CCc1noc(CS(=O)(=O)Cc2nc(Cc3ccccc3)no2)n1`: 25.5%; `O=C(COCC1CC[C@H]2[C@H](CCN2c2ncccn2)O1)N1CCCC1` (some centres undefined): 7.31%; `O=C(CCc1nc(-c2ccsc2)no1)NCC1CCN(C2CC2)C1` (centres undefined): 69%.
Next, `CCCn1nc(C(=O)N(C)Cc2cnn(C)c2)ccc1=O`: 48.7%; `Cc1n[nH]c(C)c1CC(=O)N1CCC(O)(CN2CCOCC2)C1` (centres undefined): -23.55%; `c1ccc(COC[C@H]2CCC[C@@]23CNCCO3)nc1`: 62.9%.
Under `CCN1CCC2(CCC1=O)CN(c1ccnc(SC)n1)CCN2C` (centres undefined) stands 8.57%; under `CCn1nc(C)c(CCNC(=O)C2CCCN(C3CCCC3)C2)c1C` (centres undefined), -23.4%; under `Cc1ccsc1CN1CCc2nc3ccsc3c(=O)n2CC1`, 35.2%.
Turning to `CCc1c(C)sc2ncnc(N3C[C@H](O)[C@@H](N4CCCC4)C3)c12`, the INHIBITION is recorded as 48.5%.
Regarding `CCCc1noc(CS(=O)(=O)CC(=O)NC(C)CCC)n1` (centres undefined), the INHIBITION was found to be 58.3%.
Next, `COCC(C)Nc1ccc(-c2nc(Cc3ccc(F)cc3)no2)cn1` (centres undefined): 49%; `C[C@@H]1CN(Cc2cc(C3CCCCC3)no2)CC[C@@]1(O)C1CC1`: 63.3%; `COc1ccccc1C1=NOC(CC2(C(=O)O)CCOCC2)C1` (centres undefined): 29.2%.
On to `CCN(CC)c1nc2ccsc2c(=O)n1CCC(=O)NCc1cccs1`, for which the INHIBITION amounted to 30.2%.
Under `CC(C)Nc1ncnc2c1CCN(Cc1nccn1C)CC2` stands 24.9%; under `c1cc(COC[C@]23COC[C@H]2CN(Cc2ccncc2)C3)ccn1`, 43.9%; under `CC(=O)NC(C)C1=CCCN(Cc2ccc(C(=O)O)cc2)C1` (centres undefined), 37.2%.
Under `CN(C)C[C@]12COC[C@H]1CN(Cc1ccc3ccccc3n1)C2` stands 4.02%; under `Cc1ccc(CN2CCC3(CC2)CC(CC(=O)NC(C)C)CO3)s1` (centres undefined), -62.7%.
For `CC(=O)Nc1nc(CN2CCCC2Cn2cncn2)cs1` (centres undefined), the INHIBITION is listed as 61.3%.
Take `CC[C@@H](CO)Nc1cc(-c2cn[nH]c2)ncn1`: the INHIBITION was 50.1%.
In the case of `CSc1ccc(CN2CCCC3(CNC(=O)c4ccccc4O3)C2)cc1` (centres undefined), the INHIBITION is on record as 73.7%.
Consider `CC(C)(C)n1ncc(NCCc2ccccc2C(F)(F)F)c(Cl)c1=O`, for which the INHIBITION turned out to be 76.6%.
For the molecule `CCCn1cc2nc(N3CCCC3)[nH]cc-2c1=O`, the INHIBITION was found to be 44.9%.
Regarding `OCc1ccc(Cl)c(NCc2cccnc2)c1`, the INHIBITION was 3.16%.
As for `Cc1cnn(CC2CCCN2C(=O)c2ccc(F)c(F)c2)c1` (centres undefined), the INHIBITION is recorded as -63.3%.
Turning to `COCC(c1cccc(C(F)(F)F)c1)N(C)C(=O)c1ccccn1` (centres undefined), the INHIBITION stood at -5.285%.
Take `COc1ccc(C(NCc2cccc(O)c2)C2CC2)cc1` (centres undefined): the INHIBITION is 3.84%.
Under `CC(C)N1CCCC(C(=O)N2CCN(c3cccc(C(=O)O)c3)CC2)C1` (centres undefined) stands 21.2%.
Under `O=C(NCc1ccccn1)[C@@H]1COC[C@H]2CN(C3CCC3)C[C@H]21` stands 26.4%.
Take `C[C@H](O)CNc1cc(-c2ccccc2)ncn1`: the INHIBITION turned out to be 26.3%.
With `O=C1CC(NCc2cnc(-c3cccs3)nc2)CN1c1ccccc1` (centres undefined), the INHIBITION was 8.92%.
Take `Cc1ccc([C@@]2(O)CC[C@@H]3CN(S(=O)(=O)c4cn(C)nc4C)C[C@@H]32)cc1`: the INHIBITION was found to be 32.8%.
Next, `CCN(CC(=O)NC)C(=O)Cc1csc(C(C)C)n1`: 62.4%.
Consider `COCc1ccc(C(=O)N2CCC(Oc3ccccc3)(C(=O)O)CC2)o1`, for which the INHIBITION turned out to be -11.6%.
For the molecule `CCc1nnc2n1CCN(c1nc(C)cc(N(C)C)n1)C2`, the INHIBITION was determined as 71.5%.
In the case of `CCN1CC2(CCOCC2)c2cc(NS(=O)(=O)CC)ccc21`, the INHIBITION was determined as 38.5%.
Next, `CN(CCO)CC1COCCN1C(=O)C1(c2cccs2)CCCC1` (centres undefined): 14.9%; `CN1CCN(c2ccc(CO)cc2F)CC1`: 68.4%.
Next, `COCCNC(=O)c1ccnn1-c1ccc2ccccn12`: 39.3%.
`CCS(=O)(=O)N1CCCN(CCCOC)CC1`: the INHIBITION was determined as 63%.
As to `Cc1nn(C)c(C)c1-c1cncc(C2CCN(S(C)(=O)=O)CC2)n1`, the INHIBITION is on record as 34.7%.
`CC1CN(CC(=O)NCc2cccs2)CCN1c1nccs1` (centres undefined): the INHIBITION was found to be 36.1%.
`O=C(CCCn1cncn1)NC1(c2ccc(Cl)cc2)CCC1`: the INHIBITION was 61.3%.
Next, `Cc1nc(N2CCCC2)nc2c1CCN(C(=O)CN(C)C)CC2`: 20.1%.
Next, `O=C(NC1CCCC1)c1cnn2c(-c3ccco3)ccnc12`: -16.4%; `Cc1nn(-c2ccc(C(=O)O)cc2)c2c1C(C(F)(F)F)SCC(=O)N2` (centres undefined): -14.3%; `Cc1ccccc1CN1CC[C@H]2C[C@H](C(=O)N(C)C)O[C@H]2C1`: 19.5%.
Turning to `Cn1c2ccc(F)cc2c2ncn(CCN3CCOCC3)c(=O)c21`, the INHIBITION amounted to 45%.
Regarding `Clc1cc(NCc2ncc[nH]2)nc2[nH]ccc12`, the INHIBITION is reported as -19.8%.
Turning to `OC1CCN(c2ccc(CNc3nc4ccccc4s3)cc2F)CC1`, the INHIBITION was 59.4%.
As to `CN(C)C(=O)c1cccc(C2CNCCN2C)c1` (centres undefined), the INHIBITION came to 15.255%.
With `CN(C)c1nc(CNC(=O)N[C@H](CO)c2ccccc2)cs1`, the INHIBITION came out at -42%.
Turning to `CCc1nc(C2CCCN(C(=O)C(C)(C)NS(C)(=O)=O)C2)no1` (centres undefined), the INHIBITION is on record as 3.73%.
Next, `N#Cc1cccc(NS(=O)(=O)c2ccc(C(=O)O)cc2F)c1`: 45.7%.
As to `CC(C)CNC(=O)C1=NOC2(CCN(Cc3ccoc3)C2)C1` (centres undefined), the INHIBITION was -4.26%.
Consider `Cc1cn([C@@H]2CC3(CCNCC3)OC[C@@]2(C)O)c(=O)[nH]c1=O`, for which the INHIBITION stood at 37.1%.
As to `O=C(O)c1cn(CC2CCCN(c3nc4ccccc4s3)C2)nn1` (centres undefined), the INHIBITION worked out at 46.6%.
On to `CCn1ncc2[nH]c(-c3cc4c(cc3OC)OCO4)nc21`, for which the INHIBITION came to -7.2%.
Regarding `O=C(c1ccnnc1)N1CCC2(CC1)CC(N1CCOCC1)C2`, the INHIBITION is given as 27.4%.
Next, `Cc1[nH]c2c(C)ccc(C)c2c1CC(=O)NC1CCCNC1=O` (centres undefined): 35.7%; `COc1ccc(NC(=O)CCN2CC=C(c3cnn(C)c3)CC2)cc1Cl`: -37.2%.
For `Cc1ncc(CNCC2CCC(C(N)=O)CC2)n1-c1ccccc1` (centres undefined), the INHIBITION is given as 30.8%.
Regarding `CCN1CCOC(CNCc2ccc(C)s2)C1` (centres undefined), the INHIBITION amounted to 73.6%.
With `Cc1cc(C)n(CC2CCCN2C(=O)c2ccc3c(c2)OCCO3)n1` (centres undefined), the INHIBITION is given as 15.2%.
Next, `CC(NCc1cccnc1)c1cc2c(cc1Br)OCCO2` (centres undefined): 15%; `Cc1cccc(N2CC[C@@H]3[C@@H](CO[C@H]3CNS(C)(=O)=O)C2)n1`: -39.4%.
Under `Cc1noc2nc(C3CCN(Cc4cccnc4)CC3)cc(C(F)F)c12` stands 48.3%; under `Cc1nc[nH]c1CN1C[C@H]2CC[C@@H](C1)N(C(=O)CCc1cccnc1)C2`, 8.38%.
Under `Cc1nc2c(N(C)Cc3ccnn3C)nc(N)nc2n1C` stands 32.3%; under `Cn1cc(CNCC2Cn3nnc(-c4ccccc4)c3CO2)cn1` (centres undefined), 62%; under `CN1CCN(C2CCN(Cc3noc(-c4ccccc4)n3)CC2)C1=O`, 8.11%.
In the case of `C[C@@H]1CN(S(=O)(=O)c2ccc(F)cc2F)C[C@]1(C)O`, the INHIBITION is reported as 45.6%.
Consider `NC(=O)C1CCCN(c2ccc(CNC(=O)c3cnsn3)cc2)C1` (centres undefined), for which the INHIBITION worked out at 60.5%.
Regarding `CCOC(=O)CC(C)Nc1nc(C(C)(C)C)nc2c1cnn2C` (centres undefined), the INHIBITION is 46.4%.
In the case of `COc1ncc(C(F)(F)F)c(C(=O)O)c1Cl`, the INHIBITION is listed as 24.2%.
Next, `O=C(Cn1cccc(S(=O)(=O)N2CCCC2)c1=O)c1ccccc1Cl`: 16.6%; `Cc1nccn1-c1ccc(C(C)NCc2cccn2C)cc1` (centres undefined): 53.4%.
With `CC(C)c1n[nH]c(C(=O)Nc2cc[nH]n2)c1Br`, the INHIBITION is reported as 55.9%.
On to `COc1cccc(C(=O)NS(=O)(=O)c2cccc(C#N)c2)c1`, for which the INHIBITION is on record as 38.8%.
Next, `CCSCc1ccc(C(=O)N2CCCN(CC(N)=O)CC2)cc1`: -40.5%.
Next, `CC1CCN(C(=O)CN2CC(c3nc(C4CC4)no3)C2)CC1`: 58.1%.
Consider `O=C(c1ccnnc1)N1CCN2C[C@H](Oc3cccnc3)C[C@H]2C1`, for which the INHIBITION was -10.2%.
Turning to `O=C(CCCn1cnnn1)N1CCC(c2ccncc2)CC1`, the INHIBITION was 31.4%.
Regarding `Cc1nc2n(n1)CC(Nc1cc(C(F)(F)F)nc3ncnn13)CC2` (centres undefined), the INHIBITION was -29.2%.
Turning to `O=C(Nc1cnccn1)[C@@H]1CCO[C@@H]2CCN(Cc3ccsc3)C[C@@H]21`, the INHIBITION came out at 12.4%.
Next, `CC(C)N1CCC(C(=O)N2CCC(C(O)c3nccn3C)CC2)CC1` (centres undefined): 9.41%; `CCN1CC2(CC1=O)CN(Cc1ccncc1)CCN(C(=O)C(C)C)C2` (centres undefined): 38.5%; `Cc1csc(CCNC(=O)N2CCC(n3cccc3)CC2)n1`: -6.04%.
Under `CC(=O)NCCNC(=O)c1cccc(Cn2nc(C)cc2C)c1` stands -18.9%; under `c1ccc(CN2CCC(NCCSc3ncn[nH]3)C2)cc1` (centres undefined), 42.3%.
Under `CC(Cn1cccn1)NCc1nc(-c2cccc(Cl)c2)no1` (centres undefined) stands 26.3%; under `CCOc1ccnc(N2CCN(C(=O)c3cc[nH]n3)CC2)n1`, -1.14%.
With `O=C(c1ccccn1)N1CCC(Oc2cccnc2)CC1`, the INHIBITION worked out at -10.4%.
`Cc1noc(C)c1CN1CCc2ncnc(-c3cccnc3)c2CC1`: the INHIBITION came to 25.8%.
